Assay outcomes as filed in PubChem BioAssay.
PfG6PD inh: PfG6PD (Plasmodium falciparum) enzyme inhibition. PfGluPho enzyme, NADPH resazurin-diaphorase fluorescence. AID 504690. inhibition, % at 20 µM. 0.78% of 350,000 active;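 active = inhibition reaching at least a set limit at 20 µM in the primary screen, cut at about 59% in these data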;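 note: 0% = DMSO wells with substrate and 100% = DMSO wells lacking glucose-6-phosphate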
Yeast superoxide: caloric restriction mimetics inhibiting age-related superoxide in yeast; superoxide response (% of plate mean), % at 10 µM; 0.18% of 330,000 active; AID 2690; S. cerevisiae aged cells, superoxide DHE fluorescence; hits give low values;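 active = superoxide response under a set limit, about three screen SD below normal, cut at about 65% in these data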;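 note: yeast aged for seven days with compound at 30 °C before DHE staining; 100% = average MFI of all compound-treated wells on the plate with controls excluded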
PfM18AAP inh: blocks P. falciparum M18 aspartyl aminopeptidase; AID 1822; 1.2% of 290,000 active; inhibition, % at 7.35 µM; recombinant PfM18AAP, H-Glu-NHMec fluorogenic cleavage;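 active = inhibition above the campaign mean inhibition over all tested compounds plus 3 SD, cut at about 28% in these data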;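 note: 0% = plate median of test compound wells and 100% = 2 mM ZnCl2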
A3G deaminase: blocks human APOBEC3G single-stranded DNA deamination; Q9HC16; recombinant A3G, ssDNA deamination FAM/TAMRA fluorescence; inhibition, % at 20 µM; 0.28% of 330,000 active; AID 493012;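 active = inhibition of at least 40% at 20 µM, with no more than 30% in the related APOBEC3A deaminase screen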;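 note: plate controls were DMSO wells with A3G for no effect and wells lacking A3G enzyme for full effect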
Target sequence (Q9HC16 whole entry, looked up): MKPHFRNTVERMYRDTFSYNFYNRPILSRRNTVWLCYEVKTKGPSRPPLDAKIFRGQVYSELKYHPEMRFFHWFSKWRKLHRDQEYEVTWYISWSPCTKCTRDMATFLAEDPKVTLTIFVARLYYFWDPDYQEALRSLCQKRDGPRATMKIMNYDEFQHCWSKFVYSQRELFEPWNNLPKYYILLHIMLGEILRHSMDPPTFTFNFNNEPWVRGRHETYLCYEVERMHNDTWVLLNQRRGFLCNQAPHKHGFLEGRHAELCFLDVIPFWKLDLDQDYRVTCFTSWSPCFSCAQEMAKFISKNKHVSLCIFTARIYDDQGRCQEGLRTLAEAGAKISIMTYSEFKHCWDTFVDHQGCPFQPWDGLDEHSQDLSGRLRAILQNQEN
A3A deaminase: human APOBEC3A DNA deaminase inhibition | 0.41% of 330,000 active | AID 493011 | recombinant A3A, FAM/TAMRA ssDNA deamination fluorescence | inhibition, % at 20 µM;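 active = at least 40% inhibition at 20 µM here, with at most 30% in a related deaminase screen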;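 note: plate controls were A3A with DMSO for no effect and wells lacking A3A enzyme for full effect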
Target sequence (P31941 whole entry, looked up): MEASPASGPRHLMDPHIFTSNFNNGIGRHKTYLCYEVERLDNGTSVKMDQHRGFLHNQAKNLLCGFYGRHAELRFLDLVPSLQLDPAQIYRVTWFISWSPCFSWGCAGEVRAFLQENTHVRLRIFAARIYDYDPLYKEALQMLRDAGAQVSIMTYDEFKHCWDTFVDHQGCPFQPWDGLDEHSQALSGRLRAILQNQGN
Superoxide pick: yeast aging superoxide inhibition, cherry pick confirmation | shares compounds with Yeast superoxide | S. cerevisiae aging, superoxide DHE fluorescence; hits give low values | superoxide response (% of plate), % at 10 µM | 1% of 850 active;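 active = superoxide signal below 65% of the plate average of sample wells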;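 note: cells aged with compound for 7 days at 30 degrees C before staining; 100% equals mean DHE fluorescence of all compound wells on the plate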
DHE fluor count: DHE fluorescence interference, counter-screen artifact; shares compounds with Yeast superoxide; S. cerevisiae BY4741, flow cytometry; hits give low values; fluorescence response, % at 10 µM; 850 tested, under 10 active; AID 435000;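 active = fluorescence response below 15%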;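 note: percent of the mean fluorescence averaged over all compound wells on the plate; lower means stronger quenching of DHE signal or ROS scavenging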
Active calls of the source: *; . = no result given. Hits are enriched below; roughly 2.4% of the tested compounds scored in any of these assays.

SMILES | PfG6PD inh | Yeast superoxide | PfM18AAP inh | A3G deaminase | A3A deaminase | Superoxide pick | DHE fluor count
FC(F)(F)c1nc2cc3nc4ccccc4[nH]c3cc2n1 | 34.8 | 56.2* | -7.9 | 1.6 | 6.2 | 54.6* | 94.3
CCOC(=O)c1cnc2c(F)ccc(F)c2c1Sc1ccccc1 | 19.3 | 61.6* | 1.6 | -3.5 | 2.4 | 86.2 | 111.3
COc1ccc(-n2nc3c(c2NC(=O)COc2ccccc2OC)CS(=O)(=O)C3)cc1 | 7.5 | . | . | . | . | . | .
COc1ccc(CNC(=O)c2cc3ccccc3oc2=O)cc1 | -7.4 | 63.2* | 2.7 | -5.4 | -3.4 | 96.3 | 93.4
COc1ccc(NC(=O)c2ccc(-c3ccc(C)c4ccccc34)o2)cc1 | 29.6 | 112.6 | 1.6 | 6.0 | 4.4 | . | .
Cc1cc(C)nc(CCNC(=O)C2CCC(=O)N(Cc3ccccc3F)C2)n1 (stereo unspecified) | -4.9 | 64.7* | -1.6 | 0.4 | -1.2 | 94.9 | 94.8
Cc1cc(C(=O)N2CCN(S(=O)(=O)c3ccc(F)c(Cl)c3)CC2)c(C)o1 | 7.9 | 88.9 | . | -3.5 | -0.1 | . | .
NS(=O)(=O)c1ccc(CCNC(=O)C(=O)NCC2OCCN2S(=O)(=O)c2cc(F)ccc2F)cc1 (stereo unspecified) | 0.3 | 63.0* | 1.1 | -7.9 | -5.2 | 97.1 | 100.6
c1ccc2[nH]c(CSc3nnc(-c4ccncc4)o3)nc2c1 | 39.6 | 114.8 | 1.8 | -4.8 | -3.4 | . | .
Cc1c(C(=O)NCc2ccco2)oc2ccc(Br)cc12 | -14.4 | . | . | 2.0 | 4.8 | . | .
O=C(/C=C/c1ccc(O)c(O)c1)O[C@@H]1C[C@](O)(C(=O)O)C[C@@H](O)[C@H]1O | -21.9 | 115.5 | . | 1.0 | -1.9 | . | .
Oc1ccc2c(ccc3[nH]cnc32)c1 | 3.6 | 97.2 | 0.3 | 0.6 | 1.3 | . | .
CCOc1ccccc1-c1noc(CCC(=O)NC2CCCCC2)n1 | -14.2 | 96.5 | -0.5 | -4.5 | -2.5 | . | .
COc1cc(-c2nnc(CSc3nnc(Nc4ccc(Oc5ccccc5)cc4)s3)o2)cc(OC)c1OC | 6.4 | 97.1 | -8.6 | -2.9 | 0.4 | . | .
Cc1cc([N+](=O)[O-])nn1Cc1ccc(C(=O)N/N=C/c2ccc(O)cc2O)cc1 | -13.7 | 64.9* | 14.6 | -11.4 | -9.3 | 94.5 | 94.0
CCCOc1ccc2cc(-c3ccccn3)c(=O)oc2c1 | 22.9 | 59.5* | -3.8 | -5.8 | -4.8 | 100.1 | 95.5
CC1(C)CC(N2CCN(Cc3ccccc3)CC2)=CC(=[N+]2CCCCC2)C1 | 9.5 | 81.8 | -1.4 | 14.9 | 32.2 | . | .
CCn1c(/C=C/c2ccccc2)nc2ccccc21 | 56.5 | 83.0 | 5.9 | -5.0 | 2.5 | . | .
O=C(NCCS(=O)(=O)N1CCN(c2ccccc2)CC1)c1ccccc1F | 2.4 | 101.5 | . | -3.0 | 2.0 | . | .
CC(=O)Nc1ccc(NC(=O)CSc2ccc(-c3ccc(-n4ccnc4)cc3)nn2)cc1 | -10.3 | 111.3 | . | 12.3 | 3.2 | 89.0 | 112.5
Cc1ccc(NC(=O)c2ccc(C(=O)c3ccccc3)cc2)nc1 | 20.6 | 63.4* | . | -2.6 | 3.5 | 98.5 | 92.4
COc1cc(C)c(Br)cc1S(=O)(=O)N1CCCC1 | 5.2 | 101.9 | -5.2 | 0.2 | -2.8 | 100.0 | 95.0
CC(OC(=O)/C=C/c1ccccc1)C(=O)N1CCc2ccccc21 (stereo unspecified) | 1.3 | 121.0 | . | -4.7 | -2.9 | . | .
CCCCc1cc(=O)oc2cc(OCC(=O)N3CCC(C(=O)O)(c4ccccc4)CC3)ccc12 | -9.6 | 64.0* | 2.1 | -7.6 | -6.7 | 112.7 | 94.8
Cc1ccc(N=C2NC(=O)/C(=C/c3cccs3)S2)cc1C | -53.4 | 59.4* | -4.8 | -8.0 | -3.3 | 93.5 | 90.4
SMILES | PfG6PD inh | Yeast superoxide | PfM18AAP inh | A3G deaminase | A3A deaminase | Superoxide pick | DHE fluor count
CCCCCCn1c(=O)n2n(c1=O)C[C@]1(OC(=O)NC3CCCC3)CN(S(=O)(=O)c3ccc(C)cc3)C[C@]1(O)C2 | 20.2 | . | . | . | . | . | .
CC(C)N(C(=O)[C@H]1CC(CC(=O)NCc2cccc(C(F)(F)F)c2)C(=O)N2CCc3c([nH]c4ccccc34)[C@]12C)C(C)C (stereo partly specified) | 34.3 | 101.5 | . | -3.9 | -2.8 | . | .
N#Cc1ccc(NC(=O)CN2CCN(c3ccccn3)CC2)cc1 | 3.4 | 98.5 | 5.4 | -5.5 | -5.9 | 97.3 | 102.2
Cc1nc2ccc(NC(=O)c3nn(CC(C)C)c(=O)c4ccccc34)cc2s1 | 5.8 | 56.5* | -2.3 | -6.5 | -0.7 | 114.3 | 121.7
COc1ccc(CNC(=O)CNC(=O)c2ccc(C(C)(C)C)cc2)cc1OC | -8.3 | 62.0* | -6.7 | 19.7 | -4.8 | 104.3 | 88.9
CC(C)n1c2ccccc2c2cc([N+](=O)[O-])ccc21 | 26.4 | 96.1 | 3.3 | -7.0 | -0.7 | 100.4 | 110.5
Cn1c(=O)c2[nH]c(N3CCCCC3)nc2n(C)c1=O | 0.2 | 65.5* | 5.0 | -7.1 | -3.8 | 80.3 | 89.8
O=C(CN1CCN(c2ccccn2)CC1)Nc1cccc(C(F)(F)F)c1 | 2.5 | 105.1 | -4.2 | -4.0 | -4.6 | 98.4 | 90.4
COc1ccccc1C(=O)Nc1nc2ccccc2s1 | 25.7 | 105.0 | -5.7 | -12.1 | -2.7 | . | .
COc1ccc(-c2cc(C(=O)N3CCN(S(=O)(=O)c4ccc(C)cc4)CC3)[nH]n2)cc1 | -10.8 | 91.9 | 1.8 | -8.0 | -2.6 | . | .
O=c1[nH]nc(Br)c(=O)n1C(c1ccccc1)c1ccccc1 | -26.5 | . | . | . | . | . | .
Cc1ccc(CNC(=O)Cn2nnc(C(=O)Nc3cc(C)ccc3C)c2N)cc1 | -13.1 | 57.2* | -7.8 | -3.8 | 0.7 | 98.6 | 105.1
NS(=O)(=O)c1ccc(CCNC(=O)CNC(=O)COc2ccccc2)cc1 | -2.6 | 55.3* | 0.3 | -7.8 | -3.4 | 97.8 | 89.5
Nc1cc2c3c(cccc3c1)C(=O)N(CCN1CCCC1)C2=O | 2.2 | 48.1* | 23.4 | . | . | 100.5 | 105.3
CC(=O)Nc1ccc(S(=O)(=O)N(C)c2ccccc2)cc1 | -1.2 | 103.5 | 3.2 | -6.9 | -3.2 | 107.9 | 90.3
Cc1ccc(-c2ccc(C(=O)Nc3cccc(F)c3)o2)c2ccccc12 | 27.5 | 116.4 | -8.7 | -9.8 | -3.4 | . | .
COc1cc(Cl)c(S(=O)(=O)N2CCCC2)cc1Cl | -6.6 | 87.4 | -1.7 | -13.4 | -4.3 | 92.0 | 97.3
CCOc1ccc(NC(=O)CN2CCN(CC(=O)Nc3ccc(OC)cc3OC)CC2)cc1 | 1.4 | 61.8* | -15.0 | -7.5 | -1.2 | 106.7 | 106.1
Cc1cc(C)n2nc(-c3ccc(Br)cc3)cc2n1 | 41.8 | 99.4 | -0.8 | -2.3 | -4.3 | 85.1 | 87.6
CCOC(=O)C(CC)n1cnc2c(nnn2-c2cccc(OC)c2)c1=O (stereo unspecified) | -7.8 | 65.1* | 2.8 | 1.6 | -1.2 | 107.3 | 94.9
CC(=O)Nc1ccc(NC(=O)CSc2ccc(-c3cccnc3)nn2)cc1 | 11.8 | 109.7 | -2.6 | -3.7 | -2.0 | . | .
COc1cc(/C=C/C(=O)OCC(=O)NCCN2C(=O)CSC2=O)ccc1OCC#N | -6.7 | 116.8 | . | -4.9 | -1.8 | . | .
C[C@@H](C(=O)OCC(=O)NCCc1ccc(S(N)(=O)=O)cc1)N1C(=O)C2CCCCC2C1=O (stereo partly specified) | -9.5 | 65.4* | 1.1 | 3.4 | 5.6 | 101.2 | 94.3
CCCCCCn1c(=O)n2n(c1=O)[C@@H]1CN(S(=O)(=O)c3ccc(C)cc3)C[C@]1(O)[C@@H](OC(=O)Nc1c(C)noc1C)C2 | 3.7 | . | . | . | . | . | .
